Measurements: PMC6792352, “Limited Chemical Structural Diversity Found to Modulate Thyroid Hormone Receptor in the Tox21 Chemical Library” (Environmental Health Perspectives, 2019)
Structures can show the parent of a compound that is named as a salt.

Tested on: thyroid hormone receptor (endogenous TRα and TRβ)
Parameters: species or system GH3-TRE-Luc (rat pituitary); GH3-TRE-Luc luciferase reporter, antagonist mode against 1 nM T3, loss of signal, qHTS
Conditions: read-out: Average AC50 (uM) GH3-TRE-Antag, antagonist mode, 1 nM T3, no GH3 cytotoxicity hit

For `Oc1cc(Cl)cc(Cl)c1` [3,5-Dichlorophenol], which AC50 is on record?
Its AC50 is 54 µM.

Which AC50 does the source give for `CCN(CCCc1ccccc1)CCCc1ccccc1` [Alverine citrate] here?
Its AC50 is 10.8 µM.

`CCO[Si](CC(C)C)(OCC)OCC` [Triethoxy(2-methylpropyl)silane] was tested. Which AC50 did it give?
Its AC50 is 66.1 µM.

How did the AC50 turn out when `[O-][N+](=Nc1ccccc1)c1ccccc1` [Azoxybenzene] was run?
Its AC50 is over 50 µM.

How did the AC50 turn out when `NNC(N)=S` [Thiosemicarbazide] was run?
Its AC50 is 59.3 µM.

How did the AC50 turn out when `O=C(c1ccc(F)cc1)C1CCN(CCn2c(=S)[nH]c3ccccc3c2=O)CC1` [Altanserin hydrochloride] was run?
Its AC50 is 46.6 µM.

For `Clc1ccc(C2(Cn3cncn3)CC(Br)CO2)c(Cl)c1` (stereo not shown) [Bromuconazole], which AC50 is on record?
Its AC50 is 72.5 µM.

With `Cc1c(Nc2ncccc2C(=O)O)cccc1C(F)(F)F` [Flunixin meglumine] as the compound, how does the AC50 read?
Its AC50 is 2.85 µM.

`O=C(CCCN1CCC(C(=O)c2ccc(F)cc2)CC1)c1ccc(F)cc1` [Lenperone] was tested. Which AC50 did it give?
Its AC50 is 44.5 µM.

For `COC(=O)N(C(=O)N1CO[C@@]2(C(=O)OC)Cc3cc(Cl)ccc3C2=N1)c1ccc(OC(F)(F)F)cc1` [Indoxacarb], which AC50 is on record?
The AC50 was 9.12 µM.
